Compound activity (PubChem BioAssay)
Compounds with a hit are over-represented: about 0.92% of the library has one in this group of screens.
AGP1 TOR yeast = yeast TOR pathway AGP1-GFP modulation; S. cerevisiae AGP1-GFP multiplex flow cytometry, 3 h; GFP as percent of DMSO wells; GFP response vs DMSO, % at 10 µM; actives 0.02% (n = 320,000);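 active = GFP response relative to DMSO above a set limit, near screen average plus 3 SD, cut at about 150% in these data; inconclusive = fewer than 70 cells counted for the yeast strain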;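 also: median GFP channel fluorescence of the gated AGP1 strain per well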
MEP2 TOR yeast = yeast TOR pathway MEP2-GFP modulation; S. cerevisiae MEP2-GFP strain, flow cytometry GFP, 3 h; 100% = DMSO control level; GFP response vs DMSO, % at 10 µM; actives 0.51% (n = 330,000);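 active = GFP response versus DMSO above a set limit, roughly screen mean plus 3 SD, cut at about 180% in these data; inconclusive = fewer than 70 cells counted for a yeast strain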;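 also: median GFP fluorescence of the barcode-gated MEP2-GFP cells per well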
CIT2 TOR yeast = yeast TOR pathway CIT2-GFP modulation; actives 0.065% (n = 320,000); S. cerevisiae CIT2-GFP strain, flow cytometry, 3 h; 100 means same as DMSO wells; GFP response vs DMSO, % at 10 µM;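 active = GFP response relative to DMSO above a set limit, near the screen mean plus 3 SD, cut at about 150% in these data; inconclusive = Fewer than 70 cells measured for a yeast strain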;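 also: ratio of well median GFP fluorescence to mean of DMSO wells on the plate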
RPL19A TOR yeast = modulators of TOR pathway RPL19A-GFP in S. cerevisiae; actives 0.3% (n = 330,000); percent response vs DMSO, % at 10 µM; S. cerevisiae RPL19A-GFP strain, flow cytometry, 3 h; hits give low values;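 active = percent response vs DMSO below 50%; inconclusive = fewer than 70 events counted for the yeast strain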;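 also: median channel GFP fluorescence of the barcoded RPL19A-GFP strain; ratio of sample median GFP to plate DMSO average so 100% = DMSO; lower means less RPL19A-GFP as with rapamycin TOR inhibition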
LAP4 TOR yeast = yeast TOR pathway LAP4-GFP modulation; S. cerevisiae LAP4-GFP multiplex, flow cytometry GFP, 3 h; median GFP as percent of DMSO wells; GFP response vs DMSO, % at 10 µM; actives 0.34% (n = 320,000); AID 2023;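 active = GFP response vs DMSO above a set limit, about the screen mean plus 3 SD, cut at about 150% in these data; inconclusive = under 70 cell events counted for the yeast strain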
An asterisk follows results filed as active; [ ] = dose if it differs, or a comment.

How did CCCCN(C(=O)Cc1cccc(F)c1)c1c(N)n(CCC)c(=O)[nH]c1=O do in these assays?
AGP1 TOR yeast: 99; MEP2 TOR yeast: 111; CIT2 TOR yeast: 106; RPL19A TOR yeast: 103; LAP4 TOR yeast: 104

What do the screens show for `CC1CCc2nc3ccc(S(=O)(=O)N4CCC(C(=O)NC(C)c5ccccc5)CC4)cc3c(C(=O)O)c2C1` (stereo unspecified)?
AGP1 TOR yeast: 96; MEP2 TOR yeast: 99; CIT2 TOR yeast: 97; RPL19A TOR yeast: 100; LAP4 TOR yeast: 90

What do the screens show for `CCCC(c1nnnn1CC(=O)OCC)N(Cc1cc2c(C)cc(C)cc2[nH]c1=O)C1CCCC1` (stereo unspecified)?
AGP1 TOR yeast: 24; MEP2 TOR yeast: 181*[may fluoresce violet]; CIT2 TOR yeast: inconclusive; RPL19A TOR yeast: 58; LAP4 TOR yeast: 88

Results for Cc1nn(CC(=O)N2CCOCC2)c(=O)c2c1sc1ccccc12 ?
AGP1 TOR yeast: inconclusive; MEP2 TOR yeast: 171; CIT2 TOR yeast: inconclusive; RPL19A TOR yeast: 17*[may fluoresce violet]; LAP4 TOR yeast: 83

Results for Cc1ccc(S(=O)(=O)N(CC(=O)NCc2ccncc2)Cc2ccccc2F)cc1 ?
AGP1 TOR yeast: 76; MEP2 TOR yeast: 483*; CIT2 TOR yeast: 97; RPL19A TOR yeast: 74; LAP4 TOR yeast: 97

What do the screens show for `O=[N+]([O-])c1cc(/C=N/O)ccc1Oc1ccccc1Cl`?
AGP1 TOR yeast: 95; MEP2 TOR yeast: 187*; CIT2 TOR yeast: 94; RPL19A TOR yeast: 76; LAP4 TOR yeast: 118

What do the screens show for `COc1ccc(N2CCN(c3ccc(NC(=O)NN)cc3)CC2)cc1`?
AGP1 TOR yeast: inconclusive; MEP2 TOR yeast: 328*[may fluoresce violet]; CIT2 TOR yeast: inconclusive; RPL19A TOR yeast: 45*[may fluoresce violet]; LAP4 TOR yeast: 87

How did COC(=O)c1cc(OC)c(OC)cc1NC(=O)CSc1nnnn1Cc1ccccc1 do in these assays?
AGP1 TOR yeast: inconclusive; MEP2 TOR yeast: 230*[may fluoresce violet]; CIT2 TOR yeast: inconclusive; RPL19A TOR yeast: 56; LAP4 TOR yeast: 71

How did COc1cc(CN(C(=S)NCC(=O)NC2CCCC2)C2CCCC2)cc(OC)c1OC do in these assays?
AGP1 TOR yeast: 108; MEP2 TOR yeast: 105; CIT2 TOR yeast: 104; RPL19A TOR yeast: 102; LAP4 TOR yeast: 94

What do the screens show for `CC1(C)CC(=O)/C(=C(\O)c2ccccc2)C(=NCCO)C1`?
AGP1 TOR yeast: 75; MEP2 TOR yeast: 206*[may fluoresce violet]; CIT2 TOR yeast: inconclusive; RPL19A TOR yeast: 38*[may fluoresce violet]; LAP4 TOR yeast: 103

How did Cc1ccc(C)c(NC(=O)CN(C)C(=O)C2=NNC(=O)CC2)c1 do in these assays?
AGP1 TOR yeast: 99; MEP2 TOR yeast: 96; CIT2 TOR yeast: 98; RPL19A TOR yeast: 94; LAP4 TOR yeast: 98

Results for COC(=O)c1c(NC(=O)Cc2cccs2)sc2c1CCCC2 ?
AGP1 TOR yeast: inconclusive; MEP2 TOR yeast: 211*[may fluoresce violet]; CIT2 TOR yeast: inconclusive; RPL19A TOR yeast: 56; LAP4 TOR yeast: 91

Results for COCC1CCN(C(=O)C2CCC(=O)N(C3CCCCCC3)C2)CC1 (stereo unspecified) ?
AGP1 TOR yeast: 93; MEP2 TOR yeast: 97; CIT2 TOR yeast: 98; RPL19A TOR yeast: 110; LAP4 TOR yeast: 69

Results for Cc1sc(NC(=S)NC(=O)C(C)(C)C)c(C(N)=O)c1C ?
AGP1 TOR yeast: 98; MEP2 TOR yeast: 104; CIT2 TOR yeast: 107; RPL19A TOR yeast: 101; LAP4 TOR yeast: 108

Results for Nc1ccc(O)c2c1C(=O)c1ccccc1C2=O ?
AGP1 TOR yeast: 92; MEP2 TOR yeast: 147; CIT2 TOR yeast: 110; RPL19A TOR yeast: 97; LAP4 TOR yeast: 146

Results for CC(C)(C)NC(=O)c1ccc2c(c1)N(CC(=O)N1CCN(c3ccccc3F)CC1)C(=O)C(C)(C)O2 ?
AGP1 TOR yeast: 101; MEP2 TOR yeast: 98; CIT2 TOR yeast: 96; RPL19A TOR yeast: 101; LAP4 TOR yeast: 101

How did Cc1ccccc1OCC(=O)N1CCCc2ccccc21 do in these assays?
AGP1 TOR yeast: 105; MEP2 TOR yeast: 105; CIT2 TOR yeast: 102; RPL19A TOR yeast: 104; LAP4 TOR yeast: 103

Results for Cc1ccc(NC(=O)c2cccc3cccnc23)cc1 ?
AGP1 TOR yeast: inconclusive; MEP2 TOR yeast: 603*[may fluoresce violet]; CIT2 TOR yeast: inconclusive; RPL19A TOR yeast: 49*[may fluoresce violet]; LAP4 TOR yeast: 75

How did O=C(/C(=C/O)N=Nc1ccc(Cl)cc1)c1ccncc1 do in these assays?
AGP1 TOR yeast: 78; MEP2 TOR yeast: 122; CIT2 TOR yeast: 68; RPL19A TOR yeast: 64; LAP4 TOR yeast: 203*

How did O=C(OCC(=O)N1CCN(C(=O)c2ccco2)CC1)c1cc(-c2ccco2)nc2ccccc12 do in these assays?
AGP1 TOR yeast: 97; MEP2 TOR yeast: 103; CIT2 TOR yeast: 128; RPL19A TOR yeast: 87; LAP4 TOR yeast: 123

Results for Brc1ccc(N=C/C=C/C=C/Nc2ccc(Br)cc2)cc1 ?
AGP1 TOR yeast: 135; MEP2 TOR yeast: 430*[may fluoresce green]; CIT2 TOR yeast: 367*[may fluoresce green]; RPL19A TOR yeast: 152; LAP4 TOR yeast: 413*[may fluoresce green]

What do the screens show for `CCCC(=O)Nc1cccc(NC(=O)c2ccccc2Br)c1`?
AGP1 TOR yeast: inconclusive; MEP2 TOR yeast: 286*[may fluoresce violet]; CIT2 TOR yeast: inconclusive; RPL19A TOR yeast: 34*[may fluoresce violet]; LAP4 TOR yeast: 96

What do the screens show for `O=C(NNC(=O)[C@H]1CC=CC[C@H]1C(=O)O)c1ccc(Cl)cc1Cl`?
AGP1 TOR yeast: 104; MEP2 TOR yeast: 112; CIT2 TOR yeast: 108; RPL19A TOR yeast: 104; LAP4 TOR yeast: 102

Results for COCCn1c(SCC(=O)Nc2ccccc2)nnc1-c1ccoc1C ?
AGP1 TOR yeast: inconclusive; MEP2 TOR yeast: 234*[may fluoresce violet]; CIT2 TOR yeast: inconclusive; RPL19A TOR yeast: 54; LAP4 TOR yeast: 74

Results for CCOc1cc(N2CCOCC2)c(OCC)cc1NC(=O)C(NC(=O)c1ccco1)C(C)C (stereo unspecified) ?
AGP1 TOR yeast: 42; MEP2 TOR yeast: 269*; CIT2 TOR yeast: 104; LAP4 TOR yeast: 94

Results for NC(=S)NN=C1c2cc(S(=O)(=O)N3CCOCC3)ccc2-c2ccc(S(=O)(=O)N3CCOCC3)cc21 ?
AGP1 TOR yeast: 99; MEP2 TOR yeast: 98; CIT2 TOR yeast: 97; RPL19A TOR yeast: 98; LAP4 TOR yeast: 98

How did Cc1ccc(N2CC(C(=O)Nc3nnc(SCCN4CCOCC4)s3)CC2=O)cc1 (stereo unspecified) do in these assays?
AGP1 TOR yeast: 112; MEP2 TOR yeast: 107; CIT2 TOR yeast: 103; RPL19A TOR yeast: 101; LAP4 TOR yeast: 126

How did COC(=O)C1CCN(c2ccc([N+](=O)[O-])cc2)CC1 do in these assays?
AGP1 TOR yeast: 97; MEP2 TOR yeast: 95; CIT2 TOR yeast: 96; RPL19A TOR yeast: 94; LAP4 TOR yeast: 102

How did CCOc1ccccc1Nc1nc2ccccc2n1C(C)C do in these assays?
AGP1 TOR yeast: 104; MEP2 TOR yeast: 101; CIT2 TOR yeast: 98; RPL19A TOR yeast: 103; LAP4 TOR yeast: 104

How did COc1cc2[nH]c(Cl)c([N+](=O)[O-])c2cc1OC do in these assays?
AGP1 TOR yeast: 18; MEP2 TOR yeast: 273*[may fluoresce violet]; CIT2 TOR yeast: inconclusive; RPL19A TOR yeast: 52; LAP4 TOR yeast: 97
